Assay [1] deals with Rap guanine nucleotide exchange factor 3 (Homo sapiens) (UniProt O95398). The assay is described as follows: Confirmatory qHTS for agonist of cAMP-regulated guanine nucleotide exchange factor 3 (EPAC1) (AID 1645881).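 Further: EPAC1 catalysed release of BODIPY-GDP from Rap1B seen as fluorescence loss; 100% = effect of cAMP agonist control; nearly all actives have a fitted effect of over 75% in size.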 The conditions noted are these: EPAC1 Rap1B BODIPY-GDP exchange fluorescence; series mostly up to 154 µM.
Rap guanine nucleotide exchange factor 3 (Homo sapiens), sequence (O95398 whole entry, looked up): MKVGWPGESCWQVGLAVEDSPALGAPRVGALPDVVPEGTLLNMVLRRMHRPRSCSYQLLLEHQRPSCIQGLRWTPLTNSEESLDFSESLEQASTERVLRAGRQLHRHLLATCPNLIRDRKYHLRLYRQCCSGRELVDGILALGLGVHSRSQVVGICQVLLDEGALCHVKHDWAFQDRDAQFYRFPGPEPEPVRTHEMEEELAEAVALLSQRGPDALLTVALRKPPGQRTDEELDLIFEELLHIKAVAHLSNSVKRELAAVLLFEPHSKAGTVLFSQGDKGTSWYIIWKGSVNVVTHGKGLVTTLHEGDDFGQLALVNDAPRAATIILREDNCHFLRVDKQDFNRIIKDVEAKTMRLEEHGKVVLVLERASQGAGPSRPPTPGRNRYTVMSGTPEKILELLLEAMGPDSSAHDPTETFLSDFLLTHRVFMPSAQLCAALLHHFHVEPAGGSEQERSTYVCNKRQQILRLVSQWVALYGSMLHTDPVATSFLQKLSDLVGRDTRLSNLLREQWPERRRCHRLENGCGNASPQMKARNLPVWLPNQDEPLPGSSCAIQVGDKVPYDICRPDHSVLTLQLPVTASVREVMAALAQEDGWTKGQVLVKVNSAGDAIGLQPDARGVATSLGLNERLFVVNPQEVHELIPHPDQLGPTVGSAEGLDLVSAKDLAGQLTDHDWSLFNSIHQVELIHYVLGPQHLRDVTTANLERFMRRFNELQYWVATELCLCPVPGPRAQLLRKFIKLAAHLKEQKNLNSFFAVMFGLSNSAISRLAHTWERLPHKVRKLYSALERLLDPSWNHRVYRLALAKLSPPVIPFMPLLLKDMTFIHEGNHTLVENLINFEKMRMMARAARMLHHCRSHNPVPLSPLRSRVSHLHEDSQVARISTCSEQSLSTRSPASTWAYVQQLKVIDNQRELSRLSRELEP
Assay [2] addresses Rap guanine nucleotide exchange factor 4 (Homo sapiens) (UniProt Q8WZA2). The assay is described as follows: Confirmatory qHTS for agonist of cAMP-regulated guanine nucleotide exchange factor 4 (EPAC2) (AID 1645884). Further: on the % scale 0 is the no-effect control and ±100 the full control effect; nearly all actives have a fitted effect of over 65% in size. The conditions noted are these: EPAC2 GEF activity, Rap1B-BODIPY-GDP fluorescence; series mostly up to 154 µM.
For assay [3] the target is unchanged. The assay is described as follows: Confirmatory qHTS for antagonist of cAMP-regulated guanine nucleotide exchange factor 4 (EPAC2) (AID 1645885). Further: nearly all actives have a fitted effect of over 25% in size. Further: potency means the concentration at half of the fitted maximal effect. On activity change, negative = inhibition: on the % scale 0 is the no-effect control and ±100 the full control effect. The conditions noted are these: EPAC2 Rap1B-BODIPY-GDP exchange fluorescence, biochemical; series mostly up to 12.7 µM.
The target in assay [4] is Rap guanine nucleotide exchange factor 3 (Homo sapiens) (UniProt O95398). The assay is described as follows: Counterscreen qHTS for antagonist of cAMP-regulated guanine nucleotide exchange factor 3 (EPAC1) (AID 1645888).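 Further: fluorescence loss as bound BODIPY-GDP is released from Rap1B; % of control where 0% means no effect.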 Particulars: Rap1B-BODIPY-GDP nucleotide exchange, fluorescence; series mostly up to 154 µM. In short, it runs like this:
(§1)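 Rap1B-BODIPY-GDP 250 nM + GDP 50 uM; cpds 7-pt, final 9.74 nM–152 uM (activator mode) or from 7.32 nM upwards (inhibitor mode); RT; FI 480/540 nm at 5 and 30 min, then ± cAMP, reread.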
A general note: Counterscreens check selectivity or assay interference.

Assay [5] has the same target. The assay can be described thus: Counterscreen qHTS for agonist of cAMP-regulated guanine nucleotide exchange factor 3 (EPAC1) (AID 1645889). Further: % of control where 0% means no effect; nearly all actives have a fitted effect of over 40% in size. The conditions noted are these: EPAC1 Rap1B-BODIPY-GDP exchange, fluorescence; series mostly up to 154 µM. Summed up:
as §1

Here are results for 19 molecules from PubChem BioAssay (NCATS).

Inconclusive results are not listed. Values without a mark were called inactive. Calls of active or inactive are those of the source. The call rests on the fitted dose curve; in most records, active means well fitted curve in the direction sought with a large enough effect; inconclusive means small, poorly fitted or top-dose-only effect, or another doubt; inactive means no such curve, though single readings can be large; an effect the other way counts as inactive or inconclusive.

Rap guanine nucleotide exchange factor 4 (Homo sapiens), sequence (Q8WZA2 whole entry, looked up): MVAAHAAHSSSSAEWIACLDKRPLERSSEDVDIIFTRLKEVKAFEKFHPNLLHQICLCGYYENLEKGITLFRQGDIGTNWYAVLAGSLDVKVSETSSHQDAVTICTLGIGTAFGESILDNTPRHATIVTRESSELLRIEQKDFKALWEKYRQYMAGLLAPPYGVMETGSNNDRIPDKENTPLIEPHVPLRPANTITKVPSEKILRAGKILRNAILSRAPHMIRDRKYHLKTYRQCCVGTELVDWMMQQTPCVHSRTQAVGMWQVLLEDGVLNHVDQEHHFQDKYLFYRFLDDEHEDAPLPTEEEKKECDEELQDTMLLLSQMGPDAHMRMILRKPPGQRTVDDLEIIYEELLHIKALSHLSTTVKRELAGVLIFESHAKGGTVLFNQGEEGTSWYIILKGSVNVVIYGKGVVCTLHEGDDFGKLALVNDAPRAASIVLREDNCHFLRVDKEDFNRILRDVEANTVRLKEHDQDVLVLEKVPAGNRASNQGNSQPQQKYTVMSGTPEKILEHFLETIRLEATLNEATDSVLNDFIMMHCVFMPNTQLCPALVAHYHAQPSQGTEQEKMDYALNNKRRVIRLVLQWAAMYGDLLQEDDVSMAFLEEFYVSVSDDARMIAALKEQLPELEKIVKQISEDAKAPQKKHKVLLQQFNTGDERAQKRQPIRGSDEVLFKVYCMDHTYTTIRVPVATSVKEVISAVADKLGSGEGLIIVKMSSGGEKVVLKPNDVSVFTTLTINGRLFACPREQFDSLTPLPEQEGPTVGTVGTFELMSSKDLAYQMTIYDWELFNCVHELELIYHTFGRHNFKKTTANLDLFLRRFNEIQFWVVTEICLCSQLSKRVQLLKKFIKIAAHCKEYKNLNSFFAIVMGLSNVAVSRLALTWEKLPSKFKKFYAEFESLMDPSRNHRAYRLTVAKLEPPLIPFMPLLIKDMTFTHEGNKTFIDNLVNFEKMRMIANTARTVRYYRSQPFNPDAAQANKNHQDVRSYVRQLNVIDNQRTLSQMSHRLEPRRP

Turning to `O=S(=O)(O)c1ccc(NN=Cc2ccccc2O)cc1`, the Potency entry in assay [1] and in assay [3] was “inactive” throughout. The activation in assay [2] is -8.55% [at 17.1 µM, percent relative to cAMP agonist control]; in assay [5], 20.1% [at 30.8 µM]. Moreover, the activity change, negative = inhibition in assay [4] is 3.2% [at 30.8 µM].
In the case of `COc1cc(/C=C2/C(=O)NN(c3cccc(Cl)c3)C2=O)cc(OC)c1O`, the Potency result in assay [1] and in assay [3] was “inactive” in each case. Further, the activation was 11.7% [at 17.1 µM, percent relative to cAMP agonist control] in assay [2] and 4.51% [at 30.8 µM] in assay [5]. For the same molecule, the activity change, negative = inhibition in assay [4] is -0.0912% [at 30.8 µM].
In the case of `CC(C)C[C@H](NC(=O)C1(c2ccccc2)CCN(C(=O)OC(C)(C)C)CC1)C(=O)N1CCC[C@H]1C(=O)O`, the Potency entry in assay [1], in assay [2], in assay [3], in assay [4] and in assay [5] was “inactive” throughout.
Consider `CCOc1cc(/C=C/C(=O)OCC(=O)NCc2ccco2)cc(Cl)c1OC`, for which the Potency result in assay [1], in assay [2], in assay [3], in assay [4] and in assay [5] was “inactive” in each case.
On to `O=C(Nc1cc(C(F)(F)F)ccc1Cl)c1nc2ccccc2nc1N1CCCCC1`, for which the Potency entry in assay [1], in assay [2], in assay [4] and in assay [5] was “inactive” each time. Further, the outcome in assay [3] was “inactive [at 12.7 µM]”.
For the molecule `O=C(NCc1cccc(Cl)c1)c1ccc(S(=O)(=O)Nc2cccc(C(F)(F)F)c2)cc1`, the Potency result in assay [1], in assay [2], in assay [3], in assay [4] and in assay [5] was “inactive” throughout.
Regarding `CCC(C(=O)O)N1C(=O)/C(=C/C(C)=C/c2ccccc2)SC1=S` (stereo not given), the Potency entry in assay [1], in assay [2], in assay [4] and in assay [5] was “inactive” in each case. For the same molecule, the Potency in assay [3] is 75.7 µM (active).
Consider `O=C(O)c1sccc1SCc1ccc(Cl)c(Cl)c1`, for which the Potency entry in assay [1], in assay [2], in assay [3], in assay [4] and in assay [5] was “inactive” in each case.
On to `CCOC(=O)C(C(C)C)C(N)Cc1ccc(F)cc1` (stereo not given), for which the Potency entry in assay [1], in assay [2], in assay [3], in assay [4] and in assay [5] was “inactive” in each case.
In the case of `Cc1cccc(CN2C(=O)c3ccccc3Sc3ccc(C(=O)N4CCCC4)cc32)c1`, the Potency entry in assay [1], in assay [2], in assay [3], in assay [4] and in assay [5] was “inactive” throughout.
Take `C=CCn1cc(C(=O)N2CCc3ccccc3C2)c(=O)c2cc(S(=O)(=O)N(CC)CC)ccc21`: the Potency entry in assay [1], in assay [2], in assay [3], in assay [4] and in assay [5] was “inactive” throughout.
Regarding `COc1cc(OC)cc(-c2cc3ccc(OC)cc3cn2)c1`, the Potency result in assay [1], in assay [2], in assay [4] and in assay [5] was “inactive” each time. For the same molecule, the Potency in assay [3] was 30.1 µM (active).
For `NS(=O)(=O)c1ccc(CCNC(=O)Cc2ccc(S(=O)(=O)N3CCCC3)s2)cc1`, the Potency result in assay [1] and in assay [3] was “inactive” in each case. Besides, the activation is 2.8% [at 17.1 µM, percent relative to cAMP agonist control] in assay [2] and 24% [at 30.8 µM] in assay [5]. Also, the activity change, negative = inhibition in assay [4] is 7.67% [at 30.8 µM].
As for `CCCc1nc(SC2CCCC2)c2c(=O)n(C)c(=O)n(C)c2n1`, the Potency result in assay [1], in assay [2], in assay [3], in assay [4] and in assay [5] was “inactive” in each case.
For `Cc1ccc(/C=C(\CCC(=O)O)c2nc3ccccc3s2)cc1[N+](=O)[O-]`, the Potency entry in assay [1] and in assay [3] was “inactive” in each case. Besides, the activation in assay [2] was 6.79% [at 17.1 µM, percent relative to cAMP agonist control]; in assay [5], 0.0676% [at 30.8 µM]. The activity change, negative = inhibition in assay [4] was -11.2% [at 30.8 µM].
On to `CCOC(=O)COc1ccc(/C=C(\C#N)c2nc3ccc(C)cc3[nH]2)cc1OC`, for which the Potency result in assay [1], in assay [2], in assay [3], in assay [4] and in assay [5] was “inactive” throughout.
Take `Cc1cccc(C)c1-c1ccc(CN2C(CC(C)C)C(=O)N(Cc3cn(CCO)nn3)CCS2(=O)=O)cc1` (stereo not given): the Potency entry in assay [1] and in assay [3] was “inactive” in each case. Besides, the activation in assay [2] is -6.44% [at 17.1 µM, percent relative to cAMP agonist control]; in assay [5], 18.7% [at 30.8 µM]. For the same molecule, in assay [4], the activity change, negative = inhibition is 9.55% [at 30.8 µM].
Consider `COCC(=O)Oc1c(Sc2ccccc2[N+](=O)[O-])c(C)nn1C(C)(C)C`, for which the Potency result in assay [1], in assay [2], in assay [3], in assay [4] and in assay [5] was “inactive” in each case.
Regarding `CC(C)c1cccc(-c2ccc3c(c2)S(=O)(=O)c2cccc(C(=O)O)c2C3=O)c1`, the Potency result in assay [1], in assay [2], in assay [3], in assay [4] and in assay [5] was “inactive” each time.
